This note sets out measurements from PubChem BioAssay.

The source made the active and inactive calls.

The target of one test is Albumin (Bos taurus) (UniProt P02769). Briefly: bovine serum albumin binders on microarray, profiling panel, artefact control for SMM control protein annotation, biochemical, small-molecule microarray, Alexa647 label, 635/667 nm fluorescence (AID 1118).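 Further: score merges 667 nm emission intensity and signal-to-noise per printed compound spot.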 Conditions: BSA-A647 binding, fluorescence 635 nm, higher = more signal.
Sequence of Albumin (Bos taurus) (P02769 whole entry, looked up): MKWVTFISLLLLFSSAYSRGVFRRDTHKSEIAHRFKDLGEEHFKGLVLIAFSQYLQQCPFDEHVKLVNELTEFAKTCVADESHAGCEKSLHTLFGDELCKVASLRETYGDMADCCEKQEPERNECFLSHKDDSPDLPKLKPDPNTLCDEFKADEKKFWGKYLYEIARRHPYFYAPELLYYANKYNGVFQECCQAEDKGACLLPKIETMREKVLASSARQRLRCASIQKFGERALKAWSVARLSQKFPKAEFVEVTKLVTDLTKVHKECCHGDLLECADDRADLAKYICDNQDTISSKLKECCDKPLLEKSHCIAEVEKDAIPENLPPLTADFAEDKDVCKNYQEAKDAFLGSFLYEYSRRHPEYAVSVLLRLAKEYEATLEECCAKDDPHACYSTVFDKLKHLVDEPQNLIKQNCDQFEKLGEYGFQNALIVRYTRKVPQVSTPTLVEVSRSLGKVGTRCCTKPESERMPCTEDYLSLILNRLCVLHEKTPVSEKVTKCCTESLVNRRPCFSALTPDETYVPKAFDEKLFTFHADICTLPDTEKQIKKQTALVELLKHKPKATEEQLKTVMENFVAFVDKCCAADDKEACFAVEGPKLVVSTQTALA
Test [1] is described as follows: small-molecule microarray binders of probe aXIP, primary screen, biochemical, NeuroSMM set, 635/667 nm fluorescence (AID 1119).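 Further: probe is the protein aXip251-270 applied at 1 µg/mL to compound-printed slides; binding of probe to printed compounds measured as 667 nm fluorescence plus signal to noise.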 Conditions: higher = more signal, called active from +8 up or from −8 down.
Test [2] can be described thus: small-molecule binders of probe aNOTCH3, primary screen, biochemical, small-molecule microarray, 635/667 nm fluorescence (AID 1120).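 Further: probe is a biotin-tagged antibody raised against NOTCH3 rather than NOTCH3 protein; score merges spot fluorescence near 667 nm with spot signal to noise.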 Conditions: higher = more signal.
A short description of test [3]: small-molecule binders of probe aNOTCH2, primary screen, biochemical, small-molecule microarray, 635/667 nm fluorescence (AID 1121).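 Further: score merges feature fluorescence read at 667 nm with its signal to noise.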 Particulars: higher = more signal.
The target of test [4] is Carbonic anhydrase 2 (Homo sapiens) (UniProt P00918). Briefly: CAII small-molecule binders, profiling panel, biochemical, small-molecule microarray, Alexa647-labelled CAII (AID 1122). Conditions: CAII-A647 binding fluorescence, higher = more signal.
A short description of test [5]: COS7 lysate on small-molecule microarray, probe aHis, 635 nm (AID 1123).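 Further: z-score combines 667nm fluorescence intensity with signal-to-noise per printed compound spot.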 Particulars: COS7 cell lysate, fluorescence, higher = more signal.
Test [6] can be described thus: compound binding in COS7 lysate, probe aLAP1, primary screen, cell lysate, small-molecule microarray (AID 1124).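 Further: lysate comes from COS7 cells expressing LAP1 and is applied at 0.3 µg/mL; score merges spot fluorescence near 667 nm with signal-to-noise over triplicate slides.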 Particulars: probe aLAP1, fluorescence, higher = more signal.
In another test the test system is Sam68 (KHDRBS1). Briefly: Sam68 small-molecule binders, primary screen, biochemical, small-molecule microarray, 635 nm fluorescence (AID 1125).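 Further: score merges 667 nm channel intensity with signal to noise over triplicate slides.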 Conditions: small-molecule microarray binding, higher = more signal.
The test system of test [7] is Chordin-like protein 2 (CHRDL2). Briefly: CHRDL2 small-molecule binders, primary screen, biochemical, small-molecule microarray, 635 nm fluorescence (AID 1126).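 Further: printed compound slides probed with Chrdl2 protein at 4 µg/mL for 1 h at 4 C; score merges 667 nm emission intensity with signal to noise over three replicate slides.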 Particulars: small-molecule microarray binding, fluorescence 635 nm; higher = more signal.
Test [8] concerns the target Concanavalin-A (Canavalia ensiformis) (UniProt P02866). Briefly: ConA small-molecule binders, primary screen, artefact control for SMM control protein annotation, biochemical, small-molecule microarray, Alexa647 label, 635 nm (AID 1127).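 Further: z combines 667 nm emission intensity with signal-to-noise across three replicate slides.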 Particulars: ConA-A647 binding fluorescence, higher = more signal.

Sequence of Concanavalin-A (Canavalia ensiformis) (P02866 whole entry, looked up): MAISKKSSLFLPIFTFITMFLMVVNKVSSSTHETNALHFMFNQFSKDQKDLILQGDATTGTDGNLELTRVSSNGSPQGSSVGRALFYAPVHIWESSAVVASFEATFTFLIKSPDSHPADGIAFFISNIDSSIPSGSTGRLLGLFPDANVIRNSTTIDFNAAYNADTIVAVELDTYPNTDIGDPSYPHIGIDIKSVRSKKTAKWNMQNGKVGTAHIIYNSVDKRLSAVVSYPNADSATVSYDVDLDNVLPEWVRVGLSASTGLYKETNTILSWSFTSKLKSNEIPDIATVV

`COC(=O)C(CC#Cc1ccc2c(c1)[C@]1(C(=O)N2)[C@H](C(=O)O)[C@H]2C(=O)O[C@H](c3ccccc3)[C@H](c3ccccc3)N2[C@@H]1c1ccccc1OCCO)C(=O)OC`: the composite z-score with Albumin (Bos taurus) worked out at 0.788; in [2], 0.277; in test [3] it was 0.054; in [4], 0.684; in test [5], 1.62; in test [6], 1.11. The composite z-score in the test on Sam68 (KHDRBS1) stood at 1.32; in [7], 0.364; in [8], 1.15. Also, the composite Z-score in [1] is -0.051 (inactive).
As to `CN(C)C(=O)[C@@]1(Cc2ccccc2N=[N+]=[N-])COC(c2ccc(OCCCO)cc2)=N1`, the composite z-score with Albumin (Bos taurus) is 0.623; in test [2], 0.12; in test [3], -0.268; in [4] it was 0.71; in [5] it was 1.89; in test [6], 0.0648. Besides, the composite z-score with Sam68 (KHDRBS1) is 0.905; in [7], 0.118; in test [8], 1.12. Also, the composite Z-score in test [1] was 1.69 (inactive).
`COc1cc2c(cc1OC)CN(C(=O)[C@H]1[C@@H]3C(=O)O[C@@H](c4ccccc4)[C@@H](c4ccccc4)N3[C@@H](c3ccc(OCCO)cc3)[C@]13C(=O)Nc1ccc(C#CCCO)cc13)CC2`: the composite z-score amounted to 0.592 with Albumin (Bos taurus); 0.0418 in [2]; 0.0292 in test [3]; 0.434 in [4]; 2.2 in test [5]; 1.25 in test [6]. Further, the composite z-score with Sam68 (KHDRBS1) is 1.29; in [7], 0.0602; in test [8], 1.11. Moreover, the composite Z-score in [1] was 0.524 (inactive).
In the case of `CCOC(=O)C[C@H]1[C@H](OC(=O)c2ccc(-c3ccccc3)cc2)[C@@H](NC(=O)C2CCCCC2)c2cc(OCCCO)ccc2N1C(=O)c1ccccc1`, the composite z-score in the test with Albumin (Bos taurus) is 0.236; in test [2], 0.172; in [3] it was -0.152; in test [4], 0.0455; in test [5], 0.92; in test [6], 0.0846. Moreover, the values for the composite z-score (with Sam68 (KHDRBS1); in [7]; in test [8]) were 0.957, 0.372 and 0.949, respectively. In addition, the composite Z-score in test [1] is -0.6 (inactive).
Consider `CC(C)N1CC=CC23O[C@@H]4C=CCCOC(=O)C4[C@H]2C(=O)N(CCO)[C@@H]3C1=O` (stereo not given in full), for which the composite z-score is 0.0894 in the test with Albumin (Bos taurus); -0.305 in [2]; -0.125 in test [3]; 0.763 in test [4]; -0.548 in test [5]; 0.199 in test [6]. For the same compound, the composite z-score is -0.354 in the test on Sam68 (KHDRBS1), -0.414 in test [7] and 0.172 in test [8]. Moreover, the composite Z-score in [1] was -0.455 (inactive).
Take `CCOC(=O)C1=CC[C@@H](c2ccccc2)N(S(=O)(=O)c2ccc(C)cc2)C1`: the composite z-score with Albumin (Bos taurus) was 0.425; in test [2], 0.283; in [3] it was -0.0176; in [4] it was 0.38; in test [5] it was 0.522; in test [6], 0.786. The composite z-score was 0.143 in the test with Sam68 (KHDRBS1), 0.565 in [7] and -0.264 in test [8]. For the same compound, the composite Z-score in test [1] was -0.0056 (inactive).
Consider `CCCc1cccc(=O)o1`, for which the composite z-score was 0.387 with Albumin (Bos taurus); -0.0665 in test [2]; -0.127 in test [3]; 0.43 in test [4]; 0.897 in test [5]; 0.359 in [6]. Moreover, the composite z-score came to 0.699 in the test on Sam68 (KHDRBS1), 0.221 in test [7] and 0.828 in test [8]. In addition, the composite Z-score in test [1] is -0.75 (inactive).
Turning to `COC(=O)[C@@]1(Cc2ccc(F)cc2)[C@H]2c3cc(C(=O)N4CCCC4)n(CCF)c3C[C@H]2CN1C(=O)c1ccccc1`, the composite z-score with Albumin (Bos taurus) was found to be 1.09; in [2] it was 1.82; in [3], 0.948; in test [4], 0.811; in test [5], 3.46; in [6], 0.829. The composite z-score in the test on Sam68 (KHDRBS1) was 0.37; in test [7], 0.294; in test [8], 0.857. Besides, the composite Z-score in [1] is 0.803 (inactive).
As to `O=C1C[C@]2(c3ccc([N+](=O)[O-])cc3)C(=O)N(Cc3ccccc3)c3cc(CO)ccc3[C@H]2N1CC12CC3CC(CC(C3)C1)C2`, the composite z-score was -0.729 with Albumin (Bos taurus); -0.356 in test [2]; -0.207 in test [3]; -0.406 in test [4]; 0.284 in test [5]; 1.66 in test [6]. The results for the composite z-score (in the test with Sam68 (KHDRBS1); in test [7]; in [8]) were -1.26, -1.27 and -1.73, respectively. Moreover, the composite Z-score in [1] was -0.767 (inactive).
As for `CCCCN1CC=CC23O[C@@H]4C=CCOC(=O)[C@@H]4[C@H]2C(=O)N(CCCO)[C@@H]3C1=O` (stereo not given in full), the composite z-score with Albumin (Bos taurus) was 0.335; in test [2], -0.321; in test [3], -0.179; in [4] it was 0.868; in test [5], 0.726; in [6] it was 0.95. Also, the composite z-score in the test with Sam68 (KHDRBS1) is 0.237; in [7] it was -0.565; in [8], -0.926. The composite Z-score in test [1] is 0.064 (inactive).
`COc1c(C)cc(-c2cc3c(c(Cc4ccccc4)n2)[Si](C(C)C)(C(C)C)OC3)cc1C`: the composite z-score with Albumin (Bos taurus) is 0.0401; in test [2] it was -0.0881; in test [3], -0.0907; in test [4], -0.143; in test [5], 0.0246; in test [6], -0.269. Further, the composite z-score in the test on Sam68 (KHDRBS1) came to 0.0189; in test [7], 0.198; in test [8] it was 0.0652. Besides, in [1], the composite Z-score is -0.014 (inactive).
On to `COC(=O)[C@@]1(Cc2ccccc2)[C@H]2c3cc(C(=O)N4CCCC4)n(C[C@H](O)CO)c3C[C@H]2CN1C(=O)c1ccccc1`, for which the composite z-score in the test with Albumin (Bos taurus) is 0.659; in [2] it was 0.152; in test [3] it was 0.0837; in test [4], 0.907; in [5], 1.79; in test [6], 0.288. The composite z-score in the test with Sam68 (KHDRBS1) is 0.18; in test [7], -1.34; in test [8], -0.311. Moreover, the composite Z-score in [1] was -0.164 (inactive).
`NC(=O)NCC#Cc1ccc2c(c1)[C@]1(C(=O)N2)[C@H](c2ccc(O)cc2)N2[C@H](c3ccccc3)[C@H](c3ccccc3)OC(=O)[C@H]2[C@@H]1C(=O)Nc1nc2ccccc2s1`: the composite z-score in the test with Albumin (Bos taurus) was 0.121; in [2], -0.0259; in test [3] it was -0.0203; in test [4], 0.431; in test [5], 0.66; in test [6], 0.11. The composite z-score was found to be 0.637 in the test with Sam68 (KHDRBS1), 1.17 in test [7] and 0.962 in test [8]. In addition, the composite Z-score in test [1] was 0.0296 (inactive).
Turning to `C=CC[C@@]1(C(=O)N2CCCCC2)N=C(c2ccc(OCCCO)cc2)O[C@@H]1c1ccccc1`, the composite z-score is 0.676 in the test with Albumin (Bos taurus); 0.284 in test [2]; 0.195 in test [3]; 0.57 in test [4]; 2.39 in [5]; 1.07 in test [6]. Moreover, the composite z-score in the test with Sam68 (KHDRBS1) is 1.29; in test [7] it was 0.453; in [8], 0.357. Also, in [1], the composite Z-score is -0.221 (inactive).
As to `C[C@H]1C2=C3C(CC[C@H]4C(OCc5ccc(F)cc5C(F)(F)F)OC[C@](C)([C@@H]34)N(C(=O)OC(C)(C)C)C2)C2COC(=O)OCC21` (stereo not given in full), the composite z-score stood at 0.963 with Albumin (Bos taurus); 0.242 in [2]; 0.183 in test [3]; 0.754 in test [4]; 2.93 in test [5]; 0.399 in [6]. In addition, the composite z-score was 1.31 with Sam68 (KHDRBS1), -1.67 in test [7] and 1.1 in [8]. Moreover, the composite Z-score in test [1] was -0.0452 (inactive).
For `CC(C)N1CC=CC23O[C@@H]4C=CCOC(=O)[C@@H]4[C@H]2C(=O)N(C(C)CO)[C@@H]3C1=O` (stereo not given in full), the composite z-score with Albumin (Bos taurus) was -0.385; in test [2], -0.149; in test [3] it was -0.0891; in test [4], 0.406; in test [5] it was 0.0561; in test [6], 1.06. Besides, the composite z-score in the test on Sam68 (KHDRBS1) is -0.876; in test [7] it was -1.03; in [8] it was 0.261. Besides, the composite Z-score in test [1] is 0.365 (inactive).
